Hits are enriched below; roughly 3.4% of the tested compounds scored in any of these assays.
APP 5'UTR act = activates APP 5'UTR luciferase reporter; SH-SY5Y APP 5'UTR luciferase reporter, luminescence; zero percent = DMSO vehicle wells; actives 1% (n = 190,000); activation, % at 2 µM;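 active means activation above a set limit, based on mean plus 3 SD of controls, cut at about 140% in these data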
NF-kB expr up = raises NF-kB expression in human neuronal cells. fold change at 12.5 µM. actives 1.6% (n = 190,000). NF-kB reporter expression; hits give high values; in the data active means fold change above about 3.3
hcDAF-12 act = H. contortus DAF-12 activation, primary screen; HEK293 hcDAF-12 lit1-tk-luc reporter, luminescence; 0% DMSO, 100% Δ7-dafachronic acid; activation, % at 6.8 µM; actives 1.4% (n = 370,000); AID 652067;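 active means activation above the mean of all tested compounds plus 3 SD, cut at about 5.5% in these data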
hgDAF12 agonist = agonists of H. glycines DAF-12 nuclear receptor | HEK293 GAL4-hgDAF12 UAS-luciferase reporter, agonist luminescence; normalized to butyrate control | activation, % at 6.8 µM | actives 1.8% (n = 370,000) | AID 687014;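 active means activation above a cutoff set at the mean of all screened compounds plus 3 SD, cut at about 10% in these data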
ssDAF-12 act = activators of S. stercoralis DAF-12 nuclear receptor. HEK293 ssDAF-12/GRIP1 lit1-tk-luc reporter, luminescence; % of 3 µM dafachronic acid response. activation, % at 6.8 µM. actives 1% (n = 370,000);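 active means activation above the mean over all tested compounds plus 3 SD, cut at about 0.9% in these data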
Each line names hits and unclear results; the compound was inactive in the other large screens.

O=C(CC1CCCC1)N1CC[C@H]2[C@H](CCCN2Cc2cc(F)cc(F)c2)C1	none (no result: APP 5'UTR act, NF-kB expr up)
Cc1cc2c(s1)c1cnn(Cc3ccc(F)cc3F)c(=O)c1n2C	none (no result: APP 5'UTR act, NF-kB expr up)
O=C(NCCc1cccc(Cl)c1)c1ccc(Cl)c([N+](=O)[O-])c1	none
Cc1cc(C(=O)CSc2ccc(F)cc2)cc(C)c1OC(=S)N(C)C	APP 5'UTR act 160.0
Fc1ccc(-n2nnc(-c3nccs3)n2)cc1	APP 5'UTR act 148, NF-kB expr up 4.7
O=C(Nc1ccccc1C(F)(F)F)c1cc2ccccc2o1	hgDAF12 agonist 13 (no result: APP 5'UTR act, NF-kB expr up)
COc1cccc(NC(=O)Cc2nnc(SCC(=O)NC3=NCCS3)n2C)c1	none (no result: APP 5'UTR act, NF-kB expr up)
CC(=O)Nc1nc(-c2ccc3c(c2)OCO3)cs1	hgDAF12 agonist 12 (no result: APP 5'UTR act, NF-kB expr up)
CCOc1ccc(N(CC(=O)Nc2ccc(C)cc2)S(C)(=O)=O)cc1	hgDAF12 agonist 12.3 (no result: APP 5'UTR act, NF-kB expr up)
COC(=O)[C@]12C[C@H](CC(=O)NCCCN3CCCC3=O)C(=O)N(CCC3=CCCCC3)C1=C[C@H](C1CCCC1)O[C@@H]2C	none (no result: APP 5'UTR act, NF-kB expr up)
COC(=O)C12C=C3CC(c4ccc(OC)cc4)=C3C(=O)N1Cc1[nH]c3ccccc3c1C2 (centres undefined)	none (no result: APP 5'UTR act, NF-kB expr up)
Cn1cc(C=C2C(=O)CC(C)(C)CC2=O)c2ccccc21	ssDAF-12 act 1.3
O=C(N/N=C/c1ccccn1)c1ccc(NC(=O)c2ccc(F)cc2)cc1	none (no result: APP 5'UTR act, NF-kB expr up)
CCc1cccc(NC(=O)Cn2c3[n+](c4ccc(C(F)(F)F)cc42)CCCCC3)c1	none
O=C(CSc1nc2ccccc2o1)NN=C/C=C\c1ccccc1[N+](=O)[O-]	none (no result: APP 5'UTR act, NF-kB expr up)
CC1=C(C(=O)OCC2CCCO2)C(c2coc3ccc(C)cc3c2=O)C2=C(CCCC2=O)N1 (centres undefined)	ssDAF-12 act 1.7
N#Cc1ccc(-c2nc3c4ccccc4ccn3c2Cc2ccsc2)cc1	ssDAF-12 act 1.5 (no result: APP 5'UTR act, NF-kB expr up)
COc1cccc(NC(=O)C2CCCN2C(=O)NCc2ccccc2OC)c1 (centres undefined)	none (no result: APP 5'UTR act, NF-kB expr up)
COc1ccc(Cl)cc1Nc1nc(N)c2ccccc2n1	none (no result: APP 5'UTR act, NF-kB expr up)
C[C@H]1[C@@H](O)CC[C@@]23CCCN2C(=O)CCC[C@@H]13	none (no result: APP 5'UTR act, NF-kB expr up)
Cc1sc2ncnc(N/N=C/c3ccc(O)cc3)c2c1C	none
CCN(CC)C(=S)SCC(=O)c1ccccc1	hgDAF12 agonist 11
O=C(Nc1ccccc1)c1cnc2n(c1=O)CCS2	hcDAF-12 act 6.1
CCOc1ccc2nc(SCC3CC3(Cl)Cl)[nH]c2c1 (centres undefined)	hgDAF12 agonist 12 (no result: APP 5'UTR act, NF-kB expr up)
NC(=O)c1ccc(NC(=S)NCc2ccco2)cc1	none
CCNc1nc(N)c(C(=O)c2ccc(Cl)s2)s1	NF-kB expr up 3.7
Cc1cc(NC(=S)NC(=O)/C=C/c2ccc(S(=O)(=O)N3CCOCC3)cc2)ccc1Br	ssDAF-12 act 3.9
Cc1cc(NC(=O)CSc2nc3c(cc2C#N)CCCC3)no1	APP 5'UTR act 207
O=C1c2ccccc2C(=O)N1CC(O)CN1CCOCC1 (centres undefined)	ssDAF-12 act 3.9
COc1ccc2cc(-c3cccc4[nH]cc(C)c34)ccc2c1	ssDAF-12 act 1.5 (no result: APP 5'UTR act, NF-kB expr up)
CCN(CC)C(=O)CC[C@@H]1CC[C@]2(CCCN(C(=O)C(C)(C)C)C2)O1	none (no result: APP 5'UTR act, NF-kB expr up)
O=C(COc1ccc2c(c1)CCC2)NCc1cccc(Cl)c1	none
CCN(C(=O)C1CCCN1S(=O)(=O)c1cccnc1)c1ccccc1 (centres undefined)	none (no result: APP 5'UTR act, NF-kB expr up)
O=C(Nc1ccc2c(c1)OCCO2)c1cccc(Cl)c1Cl	hgDAF12 agonist 12 (no result: APP 5'UTR act, NF-kB expr up)
CCc1nccn1CC(=O)c1ccc(O)c(O)c1	none (no result: APP 5'UTR act, NF-kB expr up)
ClC1(Cl)CC1CSc1nc2ccccc2[nH]1 (centres undefined)	hgDAF12 agonist 12
Nc1c2c(=O)[nH]c(O)cc2nn1-c1ccccc1	ssDAF-12 act 1.2 (no result: APP 5'UTR act, NF-kB expr up)
Cc1ccc(Cn2cc(CN3[C@@H](CC(C)C)COc4cc(Br)ccc4S3(=O)=O)nn2)cc1	none (no result: APP 5'UTR act, NF-kB expr up)
Cc1ccc(C(=O)Nc2ccc3c(c2)OCCO3)cc1	none (no result: APP 5'UTR act, NF-kB expr up)
Cc1ccc(-c2cn3nc(-c4ccccc4)c(-c4ccccc4)nc3n2)cc1	none (no result: APP 5'UTR act, NF-kB expr up)
O=S(=O)(N1CCCCC1)n1c(Cc2ccccc2)nc2ccccc21	ssDAF-12 act 1.9
O=C(COc1ccccc1Cl)Nc1ccc2c(c1)OCCO2	APP 5'UTR act 190
Cc1ccccc1OCC(=O)Nc1ccc2c(c1)OCCO2	hgDAF12 agonist 13 (no result: APP 5'UTR act, NF-kB expr up)
O=C(CSc1nnc(-c2ccccn2)n1-c1ccccc1)c1ccc(Cl)c(Cl)c1	none (no result: APP 5'UTR act, NF-kB expr up)
O=C(CSc1nnc(-c2ccncc2)o1)Nc1ccccc1Cl	none
Clc1ccc2c(c1)[C@H]1OCC[C@H]1[C@@H](c1ccco1)N2	none
O=C(Cc1cccs1)Nc1ccc(-c2nc3ccccc3[nH]2)cc1	APP 5'UTR act 152
Cc1cccc(/C=N/NC(=O)c2ccc3c(c2)OCCO3)c1O	ssDAF-12 act 1.1 (no result: APP 5'UTR act, NF-kB expr up)
c1ccc(-c2nnc(SCCC3OCCCO3)o2)cc1	NF-kB expr up 3.4
Cc1ccc(NC(=O)c2nnn(-c3cc(C)cc(C)c3)c2N)cc1	none
Cc1ccc(C(=O)n2ccc3ccc(-c4ccc5ccn(Cc6ccccc6)c5c4)cc32)cc1	hcDAF-12 act 6.2 (no result: APP 5'UTR act, NF-kB expr up)
CCN(CC)C(=S)SCC(=O)c1c(C)[nH]c2ccccc12	none
COC(=O)[C@]1(C)N[C@H](CN(C)C(=O)c2ccccc2)[C@@H]2C(=O)N(Cc3ccccc3)C(=O)[C@@H]21	none (no result: APP 5'UTR act, NF-kB expr up)
COC(=O)[C@@]12CCCCC3=C1N(CCC3)C(=O)[C@H]2CC(=O)NCCc1ccccc1OC	none (no result: APP 5'UTR act, NF-kB expr up)
Cc1cc(C2=NNC(=NC3CC3)SC2)c(C)n1Cc1ccco1	none
COc1ccc(-n2c(SCC(=O)NN=Cc3c(O)ccc4ccccc34)nnc2-c2ccc(C(C)(C)C)cc2)cc1	none (no result: APP 5'UTR act, NF-kB expr up)
NC(=O)c1c(NC(=O)Cn2nc(C(=O)O)c3ccccc3c2=O)sc2c1CCC2	none (no result: APP 5'UTR act, NF-kB expr up)
S=C(Nc1ccccc1)N1CCN(c2ccccn2)CC1	ssDAF-12 act 1.9
c1ccc(Cc2c(-c3ccccc3)nc3c4ccccc4ccn23)cc1	ssDAF-12 act 0.9 (no result: APP 5'UTR act, NF-kB expr up)
Cc1ccc(-c2nc3cccnc3s2)cc1NS(=O)(=O)c1cccs1	hcDAF-12 act 6.1
O=Cc1c(Sc2ccccc2)nc2ccccn2c1=O	NF-kB expr up 4.2

Compound activity (PubChem)
